Source: PubChem BioAssay (NCATS)
“And” between values parts separate entries of the source, which are not always exact repeats. Equal values may be shown once. Results filed as inconclusive are left out. Entries that show only a call come without a potency. The source made the active and inactive calls. Calls follow the shape of the dose curve; as a rule, active = well fitted cell-killing curve with a large enough effect; inconclusive = small, poorly fitted or top-dose-only effect; inactive = flat fitted curve, though single readings scatter.

Assay: Cell Viability - LYMP2-015 (AID 971); also: nearly all actives have a fitted effect of over 55% in size
Conditions: LYMP2-015 lymphoblastoid cell viability; series mostly up to 92.2 µM
From the text: NIH Chemical Genomics Center [NCGC]
NIH Molecular Libraries Screening Centers Network [MLSCN]
National Institutes of Environmental Health Sciences [NIEHS]
National Toxicology Program [NTP]
We have developed a 1536-well cell-based assay for quantitative high throughput screening (qHTS) against a number of cell lines to determine in vitro cytotoxicity of small molecules. This particular assay uses a human lymphoblastoid cell line (LYMP2-015) purchased from Coriell Institute for Medical Research.
NCGC Assay Protocol Summary:
The CellTiter-Glo luminescent cell viability assay (Promega) is a homogeneous method to measure the number of viable cells in culture. The end point readout of this assay is based on quantitation of intracellular ATP, an indicator of metabolic activity, using the luciferase reaction. Luciferase catalyzes the oxidation of beetle Luciferin to oxyluciferin and light in the presence of ATP. The luminescent signal is proportional to amount of ATP present.
Using the CellTiter-Glo luminescent cell viability assay, the amount of cellular ATP was measured in the lymphoblastoid cell line with complete culture medium following compound treatment for 24 hours. The assay was performed in opaque white Kalypsys 1536-well plates. In the screen, tetraoctylammonium bromide was used as positive control. Library compounds were measured for their ability to cause acute toxicity in the cell line, as reflected by a decrease in intracellular ATP levels, in a concentration-dependent manner. […] AC50 values were determined from concentration-response data modeled with the standard Hill equation.
qHTS protocol for CellTiter Glo lymphoblastoid cellular assay
[Step] [Parameter] [Value] [Description]
1. Reagent; 5 uL; 2500 lymphoblastoid cells/well
2. Time; 5 hr; 37 C incubation
4. Controls; 23 nL; Tetraoctylammonium bromide 6.4pM to 92 uM
5. Time; 24 hr; 37 C incubation
6. Reagent; 5 uL; CellTiter Glo reagent
7. Time; 30 min; Room Temperature
8. Detection; Luminescence; Viewlux plate reader
Keywords: cell viability, cytotoxicity, lymphoblastoid cell line, luminescence, NTPHTS, NTPHTS_NCGC, NIEHS, DSSTox, MLSMR, MLSCN, NIH Roadmap, qHTS, NCGC
Potency is read from the fitted curve at half-maximal effect.

SMILES | Potency
CCO | inactive
CCCCC(CC)CN (stereo not given) | inactive
CCCCCCCCCCCCCC(=O)O | inactive
Cc1ccc(N)c([N+](=O)[O-])c1 | inactive
O=C(/C=C/c1ccc(O)c(O)c1)O[C@@H](C(=O)O)[C@@H](OC(=O)/C=C/c1ccc(O)c(O)c1)C(=O)O | inactive
ClCCCl | inactive
c1ccc2scnc2c1 | inactive
S=C1NC=NC2N=CNC12 (stereo not given) | inactive
c1ccc2c(c1)c1cccc3ccc4cccc2c4c31 | inactive
C=C(C)C1CC=C(C)C(O)C1 (stereo not given) | inactive
O=C(O)c1ccccc1C(c1ccc(O)cc1)c1ccc(O)cc1 | inactive
CC1(C)CC(N=C=O)CC(C)(CN=C=O)C1 (stereo not given) | inactive
O=C(O)c1ccc(O)cc1O | inactive
c1ccccc1 | inactive
CCCN(CCC)C(=O)SCC | inactive
CC(=O)OC/C=C(\C)CCC=C(C)C | inactive
CN(C)C=O | inactive
O=S(=O)(O)c1ccccc1 | inactive
COc1ccc2nc(N)sc2c1 | inactive
Clc1cc(Cl)c(Cl)cc1Cl | inactive

SMILES | Potency
CC1=CC(C)(C)Nc2ccccc21 | inactive
Cc1cccc([N+](=O)[O-])c1C | inactive
C=CC(=O)OCCOCCOCCOCCOC(=O)C=C | 25.1 µM (active) and 20 µM (active)
CCC(C)c1ccccc1O (stereo not given) | inactive
C[C@H](CCC(=O)O)[C@H]1CC[C@H]2[C@@H]3CC[C@@H]4C[C@H](O)CC[C@]4(C)[C@H]3CC[C@]12C | inactive
O=C(O)c1ccccc1 | inactive
C=CC(=C)CCC=C(C)C | inactive
CCO[Si](CCCN)(OCC)OCC | inactive
CN(C)CCCCCCN(C)C | inactive
CC1=C2[C@H](/C=C(\C)C(=O)O)CC[C@@H](C)[C@H]2CC1 | inactive
O[C@@H]([C@H](O)[C@@H](O)CBr)[C@@H](O)CBr | inactive
COc1c2ccoc2cc2oc(=O)ccc12 | inactive
COc1cc(/C=C/c2ccccc2)oc(=O)c1 | inactive
C1OCOCO1 | inactive
CCCCCCCCCCCC(=O)O | inactive
Nc1ccc(S(=O)(=O)O)cc1 | inactive
COc1ccc(/C=C/c2cc(OC)cc(=O)o2)cc1 | inactive
Cc1ccccc1C | inactive
C=CCOC(=O)c1ccccc1C(=O)OCC=C | inactive
c1ccc2c(c1)[nH]c1ccccc12 | inactive
